Records with an inconclusive call do not appear. Activity calls are given as the source filed them. Unless noted, calls come from the whole dose curve.
Tests used:
[1] = biological target: Bile acid receptor (Homo sapiens) (UniProt Q96RI1); test: qHTS assay for small molecule agonists of farnesoid X receptor signaling (AID 588527); conditions: HEK293T FXR-UAS-bla, beta-lactamase ratio, 16 h; activation: stronger effect = higher value;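 note: series mostly up to about 77 µM; 0% = vehicle basal and 100% = reference agonist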
Bile acid receptor (Homo sapiens), sequence (Q96RI1 whole entry, looked up): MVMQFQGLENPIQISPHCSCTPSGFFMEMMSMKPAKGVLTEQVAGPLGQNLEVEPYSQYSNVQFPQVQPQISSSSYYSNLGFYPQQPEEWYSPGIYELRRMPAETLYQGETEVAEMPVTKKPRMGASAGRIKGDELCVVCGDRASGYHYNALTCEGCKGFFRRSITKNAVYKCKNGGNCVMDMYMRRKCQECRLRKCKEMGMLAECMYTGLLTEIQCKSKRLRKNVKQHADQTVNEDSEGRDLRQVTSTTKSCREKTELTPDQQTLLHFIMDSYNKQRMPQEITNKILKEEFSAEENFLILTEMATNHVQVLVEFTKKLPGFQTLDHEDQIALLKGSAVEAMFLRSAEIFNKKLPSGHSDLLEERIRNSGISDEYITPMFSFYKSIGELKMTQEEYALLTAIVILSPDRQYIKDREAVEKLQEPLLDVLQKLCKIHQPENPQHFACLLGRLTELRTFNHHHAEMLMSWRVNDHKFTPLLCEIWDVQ
How it was run: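 Read-out: beta-lactamase reporter fluorescence with CCF4 substrate in GeneBLAzer FXR-UAS-bla HEK293T cells, after 16 h compound exposure at 37 C. Response scaled between DMSO basal (0%) and chenodeoxycholic acid at 100 uM (100%).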

[2] = biological target: Bile acid receptor (Homo sapiens) (UniProt Q96RI1); test: qHTS assay for small molecule antagonists of farnesoid X receptor signaling (AID 588526); note: % is set by controls: 0 for no effect and ±100 for the full control effect
How it was run: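 Antagonist mode: titrated compounds tested against chenodeoxycholic acid stimulation (normalized to 50 uM CDCA and DMSO) in GeneBLAzer HEK293T cells for 16 h. Beta-lactamase read by CCF4 fluorescence; IC50 from Hill fits.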

[3] = biological target: Peroxisome proliferator-activated receptor delta (Homo sapiens) (UniProt Q03181); test: qHTS assay for small molecule agonists of peroxisome proliferator-activated receptor delta signaling (AID 588534);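 note: 0% = DMSO basal wells and 100% = positive control agonist at 10 µM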
Peroxisome proliferator-activated receptor delta (Homo sapiens), sequence (Q03181 whole entry, looked up): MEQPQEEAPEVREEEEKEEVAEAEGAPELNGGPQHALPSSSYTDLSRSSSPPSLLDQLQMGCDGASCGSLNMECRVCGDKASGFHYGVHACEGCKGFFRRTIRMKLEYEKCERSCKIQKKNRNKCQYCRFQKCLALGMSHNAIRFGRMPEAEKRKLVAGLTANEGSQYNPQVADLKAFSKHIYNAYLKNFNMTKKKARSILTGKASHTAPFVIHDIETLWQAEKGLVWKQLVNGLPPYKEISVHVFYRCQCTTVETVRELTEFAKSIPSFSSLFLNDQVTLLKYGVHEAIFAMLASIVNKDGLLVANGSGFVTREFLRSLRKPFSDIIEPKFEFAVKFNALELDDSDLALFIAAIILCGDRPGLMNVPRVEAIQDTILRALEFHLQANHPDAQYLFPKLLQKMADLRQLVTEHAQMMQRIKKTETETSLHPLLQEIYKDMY
How it was run: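 Titration series tested in agonist mode on beta-lactamase reporter cells; 18 hrs at 37 C after a 5 hr pre-incubation. Readout: CCF4 fluorescence, 2 hrs RT. Hill equation gives EC50 and maximal response.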

[4] = qHTS assay for small molecule antagonists of peroxisome proliferator-activated receptor delta signaling (AID 588535; active = well fitted inhibition curve with a large enough effect in the signal ratio, with a control signal flat, not every such curve was filed as active; the % refers to the signal ratio;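 for max response: cells co-treated with a PPAR-delta agonist as stimulator during compound exposure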); conditions: HEK293T PPARd-UAS-bla, beta-lactamase FRET ratio, 18 h; 460 nm channel
How it was run: (§1)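 Beta-lactamase reporter read-out (405 nm excitation, 460/530 nm emission) after CCF4 loading for 2 hrs at RT. HEK293T PPAR-delta-UAS-bla cells, 2% charcoal/dextran FBS, compounds for 18 hrs at 37 C. Hill fit gave IC50 and efficacy.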

[5] = biological target: Peroxisome proliferator-activated receptor delta (Homo sapiens) (UniProt Q03181); test: as above
How it was run: as §1

[6] = biological target: Peroxisome proliferator-activated receptor gamma (Homo sapiens) (UniProt P37231); test: qHTS assay for small molecule antagonists of peroxisome proliferator-activated receptor gamma signaling (AID 588537; active = well fitted inhibition curve with a large enough effect in the signal ratio, with a control signal flat, not every such curve was filed as active; the % refers to the signal ratio;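 note: reporter cells co-stimulated with 50 nM rosiglitazone agonist during compound treatment; % of control where 0% means no effect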)
Peroxisome proliferator-activated receptor gamma (Homo sapiens), sequence (P37231 whole entry, looked up): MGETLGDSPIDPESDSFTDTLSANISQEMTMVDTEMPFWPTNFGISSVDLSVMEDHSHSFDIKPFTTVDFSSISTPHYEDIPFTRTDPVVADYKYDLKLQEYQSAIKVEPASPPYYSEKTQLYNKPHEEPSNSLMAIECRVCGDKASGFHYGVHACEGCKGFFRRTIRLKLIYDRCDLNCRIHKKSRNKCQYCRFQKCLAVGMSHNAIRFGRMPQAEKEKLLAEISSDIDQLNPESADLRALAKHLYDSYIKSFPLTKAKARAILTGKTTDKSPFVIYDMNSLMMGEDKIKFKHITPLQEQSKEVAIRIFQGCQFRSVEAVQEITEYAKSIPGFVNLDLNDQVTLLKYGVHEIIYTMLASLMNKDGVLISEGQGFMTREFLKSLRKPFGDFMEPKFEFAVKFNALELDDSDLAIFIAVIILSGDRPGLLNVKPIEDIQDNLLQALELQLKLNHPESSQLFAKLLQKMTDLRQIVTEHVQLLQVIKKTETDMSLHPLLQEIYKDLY
How it was run: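 Read-out: CCF4 fluorescence (ex 405, em 460/530 nm) after 2 h at RT. Cells were HEK293 carrying a UAS-bla reporter and treated 16 h at 37 C with compound plus rosiglitazone (50 nM final). Normalized to rosiglitazone and DMSO.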

[7] = biological target: Vitamin D3 receptor (Homo sapiens) (UniProt P11473); test: qHTS assay for small molecule antagonists of vitamin D receptor signaling (AID 588541);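 note: receptor activated by calcitriol during compound treatment; series mostly up to about 77 µM; % is set by controls: 0 for no effect and ±100 for the full control effect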
Vitamin D3 receptor (Homo sapiens), sequence (P11473 whole entry, looked up): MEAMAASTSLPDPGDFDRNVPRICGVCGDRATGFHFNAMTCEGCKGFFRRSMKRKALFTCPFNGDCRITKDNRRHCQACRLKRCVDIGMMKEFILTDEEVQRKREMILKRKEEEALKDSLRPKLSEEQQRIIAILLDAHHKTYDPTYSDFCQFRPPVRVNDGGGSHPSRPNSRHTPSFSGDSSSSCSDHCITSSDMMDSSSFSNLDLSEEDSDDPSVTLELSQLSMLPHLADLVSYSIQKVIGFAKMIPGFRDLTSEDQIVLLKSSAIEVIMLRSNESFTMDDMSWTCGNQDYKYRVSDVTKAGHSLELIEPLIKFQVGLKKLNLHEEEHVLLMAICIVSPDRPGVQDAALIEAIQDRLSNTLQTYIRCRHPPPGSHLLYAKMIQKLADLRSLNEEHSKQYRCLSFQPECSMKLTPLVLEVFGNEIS
How it was run: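 VDR-UAS-bla HEK293T cells in 2% charcoal-stripped FBS were stimulated with 1-alpha,25-dihydroxyvitamin D3 (3 nM final) plus compound for 16 h at 37 C. The beta-lactamase CCF4 readout was normalized to 50 nM agonist and DMSO, and Hill fits gave IC50.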

[8] = biological target: Vitamin D3 receptor (Homo sapiens) (UniProt P11473); test: qHTS assay for small molecule agonists of vitamin D receptor signaling (AID 588543);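 note: 0% = DMSO basal and 100% = reference agonist control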
How it was run: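 Reporter cells (HEK293T, VDR-UAS-bla) were seeded in medium with 2% charcoal-stripped serum and incubated 5 h, then compounds in concentration series were added for 16 h at 37 °C. Stimulation was scaled between DMSO basal and 50 nM 1α,25-dihydroxyvitamin D3.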

[9] = qHTS assay for small molecule agonists of retinoid X receptor alpha signaling (AID 588544); conditions: HEK293T RXRa-UAS-bla, beta-lactamase reporter, 18 h; 530 nm emission;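 for activation: 0% = DMSO basal wells and 100% = reference agonist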
[10] = biological target: Retinoic acid receptor RXR-alpha (Homo sapiens) (UniProt P19793); test: as above
Retinoic acid receptor RXR-alpha (Homo sapiens), sequence (P19793 whole entry, looked up): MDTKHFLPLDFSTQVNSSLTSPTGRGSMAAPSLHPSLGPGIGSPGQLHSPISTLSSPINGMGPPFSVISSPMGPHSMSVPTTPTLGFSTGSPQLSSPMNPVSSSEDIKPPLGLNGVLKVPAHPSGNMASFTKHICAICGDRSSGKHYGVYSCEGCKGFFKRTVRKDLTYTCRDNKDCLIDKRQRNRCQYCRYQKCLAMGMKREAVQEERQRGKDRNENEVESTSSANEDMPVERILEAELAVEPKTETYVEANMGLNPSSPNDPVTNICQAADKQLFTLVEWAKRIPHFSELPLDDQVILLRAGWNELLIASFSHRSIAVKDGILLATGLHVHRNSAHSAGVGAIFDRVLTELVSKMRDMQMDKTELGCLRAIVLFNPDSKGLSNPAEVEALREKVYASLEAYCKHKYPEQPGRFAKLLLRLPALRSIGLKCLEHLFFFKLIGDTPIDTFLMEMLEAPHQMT

[11] = biological target: Thyroid hormone receptor beta (Homo sapiens) (UniProt P10828); test: qHTS assay for small molecule agonists of thyroid hormone receptor beta signaling (AID 588545)
Thyroid hormone receptor beta (Homo sapiens), sequence (P10828 whole entry, looked up): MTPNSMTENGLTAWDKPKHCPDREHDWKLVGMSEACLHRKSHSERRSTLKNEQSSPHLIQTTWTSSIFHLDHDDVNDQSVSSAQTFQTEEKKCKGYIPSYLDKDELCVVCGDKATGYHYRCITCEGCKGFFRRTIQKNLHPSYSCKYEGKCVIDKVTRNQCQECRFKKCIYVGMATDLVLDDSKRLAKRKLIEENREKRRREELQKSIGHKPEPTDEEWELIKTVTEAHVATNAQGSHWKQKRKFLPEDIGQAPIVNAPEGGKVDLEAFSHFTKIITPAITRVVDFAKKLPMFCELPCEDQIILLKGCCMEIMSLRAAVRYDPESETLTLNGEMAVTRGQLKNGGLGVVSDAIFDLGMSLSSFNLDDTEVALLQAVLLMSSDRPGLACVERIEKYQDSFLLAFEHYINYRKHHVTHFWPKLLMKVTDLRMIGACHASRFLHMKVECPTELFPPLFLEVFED
How it was run: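 Cells (2500/well) were seeded, incubated 4 hrs at 37 C, dosed with a compound series, incubated 18 hrs, loaded with CCF4 dye for 2 hrs at RT, then read for fluorescence. Data were scaled between DMSO (0%) and 10 nM T3 (100%).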

[12] = qHTS assay for small molecule antagonists of retinoid X receptor alpha signaling (AID 588546; active = well fitted inhibition curve with a large enough effect in the signal ratio, with a control signal flat, not every such curve was filed as active; the % refers to the signal ratio;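 note: cells stimulated with 9-cis-retinoic acid as agonist; % is set by controls: 0 for no effect and ±100 for the full control effect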); conditions: HEK293T RXRa-UAS-bla, beta-lactamase ratio, antagonist mode; measured here: W530 green channel, cytotoxicity proxy
How it was run: (§2)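 Beta-lactamase reporter inhibition, read as CCF4 fluorescence ratio (ex 405, em 460/530 nm) after 2 h at RT. HEK293T UAS-bla cells, 2500/well, were stimulated with 9-cis-RA at 500 or 100 nM final alongside test compound for 18 h at 37 C.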

[13] = biological target: Retinoic acid receptor RXR-alpha (Homo sapiens) (UniProt P19793); test: as above; conditions: HEK293T RXRa-UAS-bla, beta-lactamase ratio, antagonist mode
How it was run: as §2

[14] = qHTS assay for small molecule agonists of the antioxidant response element (ARE) signaling pathway (AID 651741; active = well fitted activation curve with a large enough effect in the signal ratio; the % refers to the signal ratio; note: potency is the fitted concentration of half-maximal effect; for activation: % of control where 0% means no effect)
How it was run: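 HepG2 ARE-bla reporter cells, 2,000/well; 5 h settle at 37 C/5% CO2; compound pin transfer (23 nL, DMSO); 16 h at 37 C; LiveBLAzer B/G FRET substrate, 2 h RT; fluorescence intensity read.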

[15] = qHTS assay for small molecule activators of the p53 signaling pathway (AID 651743; active = well fitted activation curve with a large enough effect in the signal ratio, not every such curve was filed as active; the % refers to the signal ratio; note: series mostly up to about 92 µM; % of control where 0% means no effect); conditions: HCT-116 p53RE-bla, beta-lactamase FRET ratio, 16 h; activation: stronger effect = higher value
How it was run: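 Reporter: beta-lactamase driven by p53 response elements, stably integrated in HCT-116 cells. Cells seeded at 4,000/well, 5 h preincubation, compound (DMSO) 16 h at 37 C; B/G FRET substrate 2 h RT; fluorescence intensity read.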

[16] = qHTS assay for small molecule activators of the nuclear factor-kappa B (NF-kB) signaling pathway (AID 651749; active = well fitted activation curve with a large enough effect in the signal ratio; the % refers to the signal ratio; note: series mostly up to about 77 µM; % of control where 0% means no effect); conditions: NF-kB-bla ME-180 cells, beta-lactamase FRET ratio, 16 h; activation: stronger effect = higher value
How it was run: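 NF-kB-bla ME-180 cells, 2,000/well; 23 nL compound or DMSO pinned; 16 hr, 37C/5% CO2; beta-lactamase FRET read-out.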

[17] = qHTS assay for environmental chemicals that activate the Aryl hydrocarbon Receptor (AhR) signaling pathway (AID 651777; active = well fitted curve in the direction sought with a large enough effect; an effect the other way counts as inactive or inconclusive; note: % of control where 0% means no effect; nearly all actives have a fitted effect of over 15% in size); conditions: 1A2-DRE human hepatoma cells, luciferase, 24 h; activation: stronger effect = higher value
How it was run: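 Luminescence read-out: One-Glo added for 30 min at RT after 24 hr compound treatment (37 C, 5% CO2) of human hepatoma cells expressing a DRE/CYP1A2 promoter–luciferase reporter; increased signal indicates AhR activation.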

[18] = biological target: Peroxisome proliferator-activated receptor alpha (Homo sapiens) (UniProt Q07869); test: qHTS assay for small molecule agonists of the peroxisome proliferator-activated receptor alpha (PPARalpha) signaling pathway (AID 651778; active = well fitted curve in the direction sought with a large enough effect; an effect the other way counts as inactive or inconclusive; note: % of control where 0% means no effect); conditions: PathHunter PPARalpha complementation, chemiluminescence, 6 h; max response: stronger effect = higher value
Peroxisome proliferator-activated receptor alpha (Homo sapiens), sequence (Q07869 whole entry, looked up, the tested form may be a part): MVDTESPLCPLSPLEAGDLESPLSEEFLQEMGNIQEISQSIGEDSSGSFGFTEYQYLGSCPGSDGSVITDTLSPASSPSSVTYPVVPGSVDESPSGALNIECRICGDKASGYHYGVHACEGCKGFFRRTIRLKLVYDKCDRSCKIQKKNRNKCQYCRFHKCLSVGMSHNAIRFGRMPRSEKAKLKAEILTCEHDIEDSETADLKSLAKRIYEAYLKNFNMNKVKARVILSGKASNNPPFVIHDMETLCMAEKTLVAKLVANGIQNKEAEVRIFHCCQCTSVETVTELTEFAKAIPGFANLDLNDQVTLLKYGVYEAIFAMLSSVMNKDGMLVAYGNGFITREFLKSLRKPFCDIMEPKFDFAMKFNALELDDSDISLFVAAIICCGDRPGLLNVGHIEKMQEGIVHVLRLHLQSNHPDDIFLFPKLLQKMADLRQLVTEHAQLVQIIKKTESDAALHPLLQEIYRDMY
How it was run: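 Enzyme-fragment complementation assay in which ligand-bound PPARalpha translocates and forms an active enzyme that generates chemiluminescence. Cells were plated overnight, exposed to compound for 6 hr at 37 C, and then given detection reagent for 60 min at room temperature.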

[19] = qHTS assay for small molecule agonists of the antioxidant response element (ARE) signaling pathway measured by Nrf2-dependant transcriptional activity (AID 720636; active = well fitted curve in the direction sought with a large enough effect in the repeat runs; an effect the other way counts as inactive or inconclusive;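 note: HepG2 cells with an ARE-driven luciferase reporter; % of control where 0% means no effect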)
How it was run: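 HepG2 ARE-luc reporter line, 1% dialyzed FBS; 6 hr attachment at 37 C, compound pinned in, 16 hr at 37 C/5% CO2; ONE-Glo, 30 min RT, luminescence read.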

[20] = qHTS assay for small molecule agonists of the antioxidant response element (ARE) signaling pathway measured by Nrf2-dependant transcriptional activity - cell viability counter screen (AID 720653; active = well fitted curve in the direction sought with a large enough effect in the repeat runs; an effect the other way counts as inactive or inconclusive; note: % is set by controls: 0 for no effect and ±100 for the full control effect); conditions: ARE-bla HepG2 viability, CellTiter-Glo ATP luminescence, 16 h; max response: stronger effect = lower value
How it was run: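 ARE-bla HepG2 cells treated with compounds for 16 h at 37C; this counter screen measures viability as intracellular ATP by CellTiter-Glo luminescence after 30 min at room temperature.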

[21] = qHTS assay for cell viability of HEK293 cells (AID 743288; active = well fitted curve in the direction sought with a large enough effect; an effect the other way counts as inactive or inconclusive; note: % is set by controls: 0 for no effect and ±100 for the full control effect; nearly all actives have a fitted effect of over 50% in size); conditions: ATP luminescence (CellTiter-Glo), 18 h; max response: stronger effect = lower value
How it was run: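 Viable-cell counts were inferred from luciferase-based ATP content in HEK293 cells seeded at 2,000/well, pre-incubated ≥5 h, then dosed with DMSO-solubilised compounds for 18 h at 37 C.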

[22] = qHTS assay for cell viability of the p53RE-bla HCT-116 cell line (AID 743292; active = well fitted curve in the direction sought with a large enough effect; an effect the other way counts as inactive or inconclusive; note: % is set by controls: 0 for no effect and ±100 for the full control effect; nearly all actives have a fitted effect of over 55% in size)
How it was run: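 Luminescent ATP quantitation (CellTiter-Glo) served as the viability read-out; reagent was added after 16 h compound exposure at 37 C and read after 30 min at room temperature. Cells: p53RE-bla HCT-116, 4,000 per well.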

[23] = biological target: Nuclear receptor subfamily 1 group I member 2 (Rattus norvegicus) (UniProt Q9R1A7); test: qHTS assay for small molecule activators of the rat pregnane X receptor (rPXR) signaling pathway (AID 651751; call rule not given here; note: 0% is about no effect); conditions: rPXR reporter cells, luciferase (One-Glo), 24 h
Nuclear receptor subfamily 1 group I member 2 (Rattus norvegicus), sequence (Q9R1A7 whole entry, looked up): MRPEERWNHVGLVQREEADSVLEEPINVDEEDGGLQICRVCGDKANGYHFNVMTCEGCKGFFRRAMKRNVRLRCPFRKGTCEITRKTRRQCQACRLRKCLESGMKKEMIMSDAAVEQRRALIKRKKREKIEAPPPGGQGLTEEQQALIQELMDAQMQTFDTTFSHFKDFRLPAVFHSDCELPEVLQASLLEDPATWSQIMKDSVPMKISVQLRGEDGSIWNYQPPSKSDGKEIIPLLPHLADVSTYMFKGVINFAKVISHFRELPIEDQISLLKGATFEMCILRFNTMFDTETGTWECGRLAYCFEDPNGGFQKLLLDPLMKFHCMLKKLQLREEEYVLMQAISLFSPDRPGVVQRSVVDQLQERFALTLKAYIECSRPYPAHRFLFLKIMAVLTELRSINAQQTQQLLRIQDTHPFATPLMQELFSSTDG

[24] = qHTS assay for small molecule activators of the human pregnane X receptor (PXR) signaling pathway (AID 720659; call rule not given here; note: 0% is about no effect)
[25] = biological target: Peroxisome proliferator-activated receptor gamma (Homo sapiens) (UniProt P37231); test: qHTS assay for small molecule agonists of peroxisome proliferator-activated receptor gamma signaling (AID 588536; active = well fitted curve in the direction sought with a large enough effect in the signal ratio, with a control signal flat, not every such curve was filed as active; the % refers to the signal ratio;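 note: 0% = DMSO basal wells and 100% = rosiglitazone at 2 µM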)
How it was run: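 Beta-lactamase reporter read-out: CCF4 fluorescence (ex 405, em 460/530 nm) after 2 h at RT. HEK293 GeneBLAzer cells were treated for 16 h at 37 C. Hill fits gave EC50 and efficacy versus 2 uM rosiglitazone (100%) and DMSO (0%).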

[26] = biological target: Thyroid hormone receptor beta (Homo sapiens) (UniProt P10828); test: qHTS assay for small molecule antagonists of thyroid hormone receptor beta signaling (AID 588547; active = well fitted inhibition curve with a large enough effect in the signal ratio, with a control signal flat, not every such curve was filed as active; the % refers to the signal ratio); conditions: TR-UAS-bla HEK293, beta-lactamase ratio, antagonist mode, 18 h
How it was run: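 TR-UAS-bla GripTite HEK293 cells in 2% charcoal/dextran FBS medium; compounds 0.59 nM to 92 uM with T3 at 0.4nM final, 18 h at 37 C. Beta-lactamase read by CCF4 fluorescence (460/530 nm); Hill fits gave IC50 and efficacy.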

CC(=O)Nc1ccc(C(=O)CCl)cc1
inactive: activation [1] 2.69%

Nc1nc(N)nc(N)n1
-6.58%: max response [9]
-0.207%: max response [12]
inactive: Potency [2] | activation [1] 0.442% | outcome [3] | Potency [5] | Potency [6] | Potency [7] | outcome [8] | Potency [10] | Potency [11] | max response [13] -7.03% | Potency [14] | activation [15] -2.16% | activation [16] -1.8% | activation [17] -1.1% | max response [18] -3.29% | Potency [19] | max response [20] -2.99% | max response [21] -12% | Potency [22] | max response [23] -3.43% | outcome [24]
16%: max response [4]

CC1(C(=O)Nc2ccc(O)c(Cl)c2Cl)CCCCC1
-10.8%: max response [9]
-23.6%: max response [12]
active: Potency [14] 30.6 µM
11.8%: max response [4]
inactive: Potency [2] | outcome [3] | Potency [5] | Potency [25] | Potency [7] | outcome [8] | Potency [10] | Potency [11] | max response [13] -4.55% | activity change % (negative = inhibition) [26] 15.7% | activation [15] 0.119% | activation [16] 0.744% | activation [17] 0.158% | max response [18] 3.06% | max response [20] 4.3% | max response [21] -8.66% | Potency [22] | max response [23] 1.26%

CCN(CC)c1ccc(N)cc1
inactive: activation [1] -0.874%

CCCCCCCCCC[N+](C)(C)Cc1ccccc1
inactive: activation [1] 3.15%

Oc1ccc(C(c2ccc(O)cc2)C(Cl)(Cl)Cl)cc1
inactive: activation [1] 0.126%

Oc1ccc(Nc2ccccc2)cc1
inactive: activation [1] 0.593%

CC1(C)[C@@H]([C@@H](Br)C(Br)(Br)Br)[C@H]1C(=O)O[C@H](C#N)c1cccc(Oc2ccccc2)c1
inactive: activation [1] 6.35%

Nc1nc2ccccc2[nH]1
inactive: activation [1] 3.95%

COCC(=O)N(c1c(C)cccc1C)N1CCOC1=O
-6.17%: max response [4]
inactive: Potency [2] | activation [1] -0.109% | outcome [3] | Potency [5] | Potency [7] | outcome [8] | Potency [10] | Potency [11] | max response [13] 4.82% | Potency [14] | activation [15] -3.26% | activation [16] -1.88% | max response [18] 0.278% | Potency [19] | max response [20] 1.06% | max response [21] 2.38% | Potency [22] | max response [23] 3.21% | outcome [24]
-10.4%: max response [12]
-6.63%: max response [9]

OCC(CO)(CO)COCC(CO)(CO)CO
inactive: activation [1] -6.39%

From PubChem BioAssay (NCATS)
